Hit rate of the full screen: of about 360,000 compounds, about 3,700 (1%) were called active. The sample as a whole holds a higher share of actives than the screen did. Unmarked numbers belong to inactive results. Rule as the data show it: active = activation above about 30%; inactive = the rest.
These compounds were tested against D(1A) dopamine receptor (Homo sapiens) (UniProt P21728) (assay: Allosteric Agonists of the Human D1 Dopamine Receptor: qHTS). Details: HEK293 T-REx D1 cells, calcium flux, agonist mode; at 2 µM; hits give high values.
Procedure, shortened: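 Inducible HEK293 T-REx D1 cells, force-coupled to calcium signalling, were plated at 4000 cells/well with tetracycline and held overnight at 30 C. After no-wash calcium dye loading, compound-evoked calcium rise over 180 s flagged agonists.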
Also: 0% is about no effect.

Chain of D(1A) dopamine receptor (Homo sapiens) (P21728 whole entry, looked up): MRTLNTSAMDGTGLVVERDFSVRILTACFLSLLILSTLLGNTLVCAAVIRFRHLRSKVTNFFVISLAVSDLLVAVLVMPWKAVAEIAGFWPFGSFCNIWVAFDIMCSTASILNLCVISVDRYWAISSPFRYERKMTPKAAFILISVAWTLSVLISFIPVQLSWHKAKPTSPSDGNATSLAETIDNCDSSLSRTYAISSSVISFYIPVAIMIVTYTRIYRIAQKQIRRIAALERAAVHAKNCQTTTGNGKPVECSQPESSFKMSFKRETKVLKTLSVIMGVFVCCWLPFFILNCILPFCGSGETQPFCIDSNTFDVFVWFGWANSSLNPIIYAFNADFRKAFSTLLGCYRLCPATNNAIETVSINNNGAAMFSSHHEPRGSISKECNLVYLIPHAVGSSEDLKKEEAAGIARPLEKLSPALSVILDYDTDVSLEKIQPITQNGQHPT

Row | SMILES | activation
1 | CCOc1ccc(-c2nonc2NC(=O)c2oc3ccc(CC)cc3c2C)cc1 | 5.77%
2 | O=C(NCCN1C(=O)S/C(=C\c2cccnc2)C1=O)c1ccc(S(=O)(=O)N2CCCC2)cc1 | 1.07%
3 | COc1ccc(S(=O)(=O)Nc2cccc3cccnc23)c(N)c1 | 4.45%
4 | COc1ccc(Cl)cc1S(=O)(=O)N1CCC(O)(c2ccc(Cl)cc2)CC1 | 4.61%
5 | COc1ccc(OCC(O)CN(C)C(=O)C(C)Oc2ccccc2)cc1 (centres undefined) | 3.18%
6 | Cc1ccc(C)c(N2CCN(Cc3nnc(-c4ccccc4)o3)CC2)c1 | 6.92%
7 | Cc1cccc(NC(=O)CN(c2ccc(C(C)C)cc2)S(=O)(=O)c2c(C)nn(C)c2C)c1C | 3.58%
8 | COc1cc(/C=C(\C#N)c2nc3c(s2)CC(C)CC3)ccc1O (centres undefined) | 35.8% (active)
9 | O=C(NC1CCCC1)c1cc(-c2ccccc2)on1 | 0.117%
10 | COc1ccc(S(=O)(=O)c2c(Nc3ccc(C)cc3)sc(C(=O)c3ccc(C)cc3)c2N)cc1 | 56.2% (active)
11 | Cn1nc(-c2ccccc2)c(CO)c1Sc1ccccc1 | 2.17%
12 | Nc1ccccc1Sc1cc(Cl)nnc1Cl | 0.62%
13 | COc1c(F)c(F)c(C(=O)O)c(Nc2ccccc2C)c1F | 1.04%
14 | COc1ccccc1N1CCN(Cc2ccc(OC)c3ccccc23)CC1 | 0.832%
15 | O=C(NC1CC1)C1=C[C@H](c2c[nH]c3ccccc23)C[C@H](OCc2ccc(CO)cc2)O1 | 7.93%
16 | Cc1nc(-c2ccc(Cl)cc2)sc1C1(C)CC(c2ccccc2F)=NO1 (centres undefined) | 6.23%
17 | O=C(NC(=S)N1CCc2ccccc21)c1ccco1 | 1.7%
18 | Cc1ccc(Cl)cc1NC(=O)/C(C#N)=C\c1cn(Cc2ccc(F)cc2)c2ccccc12 | 6.19%
19 | O=C(Nc1ccccc1)N1CCC(C(=O)N2CCN(Cc3ccccc3)CC2)CC1 | 0.0463%
20 | CC(C)(C)N(Cc1ccccc1)C(=O)c1ccncc1 | -0.455%
21 | CC(C)c1ccccc1OCC(O)CN(CC(O)COc1cccc2ccccc12)C(C)C (centres undefined) | 6.15%
22 | Nc1nonc1-n1nnc(C(=O)N/N=C/c2ccc(Cl)cc2)c1-c1ccc2c(c1)OCO2 | 94.3% (active)
23 | COC(=O)c1ccccc1NC(=O)CN(Cc1ccc(Cl)cc1)S(C)(=O)=O | 3.99%

Row | SMILES | activation
24 | CCOc1ccc(CNC(=O)c2ccc3c(c2)nnn3C2CCCC2)cc1 | 1.9%
25 | CCOC(=O)c1c(NC(=S)Nc2ccccc2)sc2c1CCN(C)C2 | 32.3% (active)
26 | COc1ccccc1OCCC(=O)OCC(=O)NCc1ccccc1 | -0.432%
27 | Cc1cc(NC(=O)c2ccc(-c3ccc(Cl)cc3)o2)cc(-c2nc3ncccc3o2)c1O | -0.471%
28 | CN1CCN(C2(CNC(=O)COc3ccc(C(C)(C)C)cc3)CCCCC2)CC1 | 42.8% (active)
29 | CCOc1ccc(S(=O)(=O)Nc2ccc3oc4c(c3c2)CC(C)CC4)cc1 (centres undefined) | 8.18%
30 | CCOC(=O)c1c(S(=O)(=O)NCC(=O)Nc2ccc(Cl)c(C(F)(F)F)c2)c(C)n(C)c1C | 6.5%
31 | Cc1cc(C)cc(NC(c2nnc(-c3cccc(F)c3)o2)c2ccc(F)cc2Cl)c1 (centres undefined) | 2.35%
32 | CCOC(=O)NN1C(=O)c2ccccc2NC1c1ccccc1O (centres undefined) | 0.398%
33 | COc1ccc(CCNC(=O)CCCCn2c(=O)c3ccccc3n(Cc3ccccc3C)c2=O)cc1OC | 13.8%
34 | CC1CCN(S(=O)(=O)c2ccc3c(c2)N(CC(=O)NCc2ccccc2Cl)C(=O)CO3)CC1 | -2.16%
35 | CCc1cccc(C)c1Nc1c(-c2ccc(N(C)C)cc2)nc2ncccn12 | 51.7% (active)
36 | COCCNc1ncnc2c1c(-c1ccccc1)cn2-c1ccc(C)c(Cl)c1 | 2.02%
37 | Fc1ccccc1CCNc1nnnn1-c1ccccc1 | 5.56%
38 | O=C1C(F)N([S+](=O)([O-])c2ccc3c(c2)OCCO3)CCN1[S+](=O)([O-])c1c(F)cccc1F (centres undefined) | -0.431%
39 | CN1C(=O)c2cccc3c(N)ccc(c23)C1=O | 219% (active)
40 | CC(C)/C=N/NC(=O)c1cc(Br)ccc1O | 32.1% (active)
41 | Cc1ccc2c(=O)cc(C(=O)Nc3sc4c(c3C(=O)NCc3cccnc3)CCCC4)oc2c1 | 1.62%
42 | CN(C)CCCNC(=S)N1CCN(c2nc(-c3ccccc3)cs2)CC1 | 32.3% (active)
43 | CCOCCCNC(=O)c1cn(CC)c2ccc(S(=O)(=O)N3CCc4ccccc4C3)cc2c1=O | 0.286%
44 | Cc1ccc2ccc3c(c2n1)NS(=O)(=O)c1ccccc1-3 | -0.466%
45 | COc1cc(CN(C(=O)c2ccccc2Br)c2ccccn2)cc(OC)c1OC | -2.08%
46 | CCc1cc(C(=O)c2ccc(OC)cc2)c(NC(=O)CN2CCN(C)CC2)s1 | 32.2% (active)

Row | SMILES | activation
47 | CCOc1ccccc1CNC(=O)c1ccc2c(c1)nc1n2CCC(C)C1 (centres undefined) | -0.796%
48 | C=CCOc1ccc(/C=C/C(=O)OCC(=O)NC(C)c2ccc(F)cc2)cc1 (centres undefined) | 7.04%
49 | CCOc1ccc(CNC(=O)c2cc(=O)[nH]c3ccc(S(=O)(=O)N4CCCCC4)cc23)cc1 | -3.81%
50 | Cc1nc(SCCOc2ccc(Cl)cc2)[nH]c(=O)c1Cc1ccccc1 | -1.18%
51 | COc1ccc(Cn2ccn(CC(=O)Nc3cc(C)ccc3C)c(=O)c2=O)cc1 | 18.9%
52 | Cn1nnnc1Sc1ncnc2scc(-c3ccccc3[N+](=O)[O-])c12 | 1.58%
53 | Cc1c(NC(=O)c2cc(=O)c3ccccc3o2)c(=O)n(-c2ccccc2)n1C | -0.0323%
54 | CCOc1ccccc1CNC(=O)c1cnc2c(-c3ccc(OCC)c(OCC)c3)c(C)nn2c1C | 1.83%
55 | CCC(NC(=O)c1cc(COc2ccc(F)c(F)c2)on1)c1ccncc1 (centres undefined) | 24.1%
56 | O=C(Nc1cccc(-c2nc3ccccc3o2)c1)c1cccc(Br)c1 | 11.1%
57 | CN(C(=O)CSc1nnnn1-c1ccccc1)C1CCCCC1 | 0.493%
58 | CCC(C(=O)Nc1cccc(Cl)c1C)n1nc(-c2ccc(C)cc2)ccc1=O (centres undefined) | 1.44%
59 | COc1cccc(CNCc2c(C(=O)O)n(Cc3ccc(C)cc3)c3cc(C)ccc23)c1OC | 0.928%
60 | COc1cccc(NC(=O)C2CCN(c3cc(C)nc4c(-c5ccc(Cl)cc5)c(C)nn34)CC2)c1 | 0.702%
61 | Cc1noc(C)c1-c1ccc2ncnc(NCc3ccc(F)c(F)c3)c2c1 | 131% (active)
62 | Cc1ccc(-c2nn(CCC(=O)Nc3ccc(Cl)c(Cl)c3)c(=O)c3ccccc23)cc1 | 0.86%
63 | O=C(O)c1c(CNCc2cccc(F)c2)c2ccccc2n1Cc1ccccc1 | -1.09%
64 | Cc1ccc(CNS(=O)(=O)c2ccc(-c3cc(C(F)(F)F)on3)s2)cc1 | 0.651%
65 | COc1ccc(CCNC(=O)C2CCCN(Cc3nc(-c4cccc(Cl)c4)oc3C)C2)cc1OC (centres undefined) | 19.6%
66 | Cc1ccc(S(=O)(=O)c2c(Nc3cccc(Cl)c3)sc(C(=O)c3ccc4c(c3)OCO4)c2N)cc1 | 61.9% (active)
67 | Oc1ccccc1-c1nc(/C=C/c2ccc(F)cc2)no1 | 5.78%
68 | CC(C)(c1ccccc1)c1ccc(OCCN2CCCC2)cc1 | 35.8% (active)
69 | Cc1cc(=O)n(CC(=O)Nc2cccc([N+](=O)[O-])c2)c(-n2nc(C)cc2C)n1 | -0.478%

Row | SMILES | activation
70 | O=C(C[n+]1cc(Br)cc2ccccc21)c1ccc(F)cc1 | 39.6% (active)
71 | COc1cccc(CNC(=O)CCc2nc(-c3ccc(C)cc3)no2)c1 | 3.85%
72 | Cc1cc(C)cc(OCC(=O)NCc2cc(C)nc3ccccc23)c1 | -0.104%
73 | Cc1ccc2nc(COc3cccc(NC(=O)Nc4ccc(C)c(Cl)c4)c3)cc(=O)n2c1 | -0.44%
74 | Cc1ccc(C)c(CN2CCC(CNC(=O)Nc3ccc(C)c(F)c3)CC2)c1 | 26.2%
75 | O=C(Nc1cccc2cccnc12)C(F)(F)F | 0.559%
76 | O=C(CNC(=O)c1ccccc1)OC(C(=O)Nc1cc([N+](=O)[O-])ccc1F)c1ccccc1 (centres undefined) | 1.22%
77 | CCc1ccccc1NC(=O)c1sc2nc3c(cc2c1N)CN(Cc1ccccc1)CC3 | 0.298%
78 | Cc1cccc(-n2cc(CN3CCN(C(=O)c4ncn[nH]4)CC3)c(-c3cccc(F)c3)n2)c1 | 1.07%
79 | Cc1ccc(S(=O)(=O)N2[C@@H](c3ccccc3F)C(C(=O)O)=CC[C@H]2c2ccc(Cl)cc2)cc1 | 3.48%
80 | CCCCOC(=O)/C(C#N)=C/c1ccc(-c2cccc(C(F)(F)F)c2)o1 | 6.87%
81 | CCOc1ccc(NC(=O)CC2C(=O)N(c3cccc(OC)c3)C(=O)N2C2CCCCC2)cc1 (centres undefined) | 2.76%
82 | COc1ccc(N2CCN(C(=O)[C@@H](NC(=O)c3cc(OC)cc(OC)c3)C(C)C)CC2)cc1 | -0.0979%
83 | O=C(NCCCc1ccccc1)c1ccc2c(c1)sc1nc(-c3ccc(F)cc3)cn12 | 1.38%
84 | COC(=O)c1cc(S(=O)(=O)NCC2CCN(Cc3ccc(Cl)cc3)CC2)cn1C | 35.7% (active)
85 | CCCS(=O)(=O)c1c(Nc2ccccc2C)sc(C(=O)c2ccccc2)c1N | 32.6% (active)
86 | CCOc1ccccc1NC(=O)C1=C(C)Nc2ncnn2C1c1ccc(NC(C)=O)cc1 (centres undefined) | 1.04%
87 | Cc1ccc2nc(N3C(=O)C(O)=C(C(=O)c4ccco4)C3c3cccc(O)c3)sc2c1 (centres undefined) | 7.96%
88 | Cc1cc(C)c2oc(-c3cccc(NC(=O)c4cccc(F)c4)c3C)nc2c1 | 1.24%
89 | COC(=O)CC1=NN(c2nc(C)cc(C)n2)C(=O)C1 | 13.3%
